Screening data (PubChem)
An excerpt weighted towards active compounds, which were near 11% of everything screened.
Insulin prom up: MIN6 insulin promoter up-regulation. MIN6 insulin promoter-GFP reporter, high-content imaging; stronger effect = higher value. z-score at 5 µM. 190,000 compounds, 0.3% hits;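 active = z-score above 3 at 5 µM with at least 500 cells counted in the well; inconclusive = wells under 500 cells, flagged as cytotoxic or low count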
Insulin prom inh: TRM-6 insulin promoter activity inhibition; 130,000 compounds, 0.9% hits; TRM-6 cells (human fetal islet line), insulin promoter-eGFP reporter, imaging; reporter expression induced with tamoxifen; inhibition, % at 2 µM;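 active = inhibition above the mean plus 3 SD, with well images judged a real hit on visual review, cut at about 60% in these data, passing the limit was not always enough; inconclusive = inhibition over the cutoff but images rejected on review; inactive = inhibition not above the cutoff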
Autophagy HCS: autophagy modulation, high-content screen; MEF GFP-LC3 puncta imaging; test concentration mostly 10 µM; calls only at 10 µM (by protocol); 190,000 compounds, 0.98% hits; AID 463193;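 active = percentage of spot-positive cells more than 3 SD above its plate mean, without a fluorescence outlier flag or 80% toxicity; inconclusive = no clear call, values can overlap the other calls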;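 also: spot-positive cell cutoff set from DMSO-treated cells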
WT yeast gro inh: growth inhibition of WT yeast, mitochondrial fusion screen; 190,000 compounds, 2.1% hits; mitochondrial fusion phenotypic screen, WT strain; inhibition, % at 10 µM; in the data active = inhibition above about 58%; tested in S. cerevisiae
Lmaj promast: reduces viability of Leishmania major promastigotes. 200,000 compounds, 9% hits. resazurin fluorescence viability. AID 1063. inhibition, % at 10 µM; in the data active = inhibition above about 50%;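 also: promastigotes grown with compound for 44 hours at 28 °C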
Active calls of the source: *; i = inactive; u = inconclusive; x = not tested or not shown; + = active, no number.

SMILES	Insulin prom up	Insulin prom inh	Autophagy HCS	WT yeast gro inh	Lmaj promast
Cc1ccc(-c2nc3ccc(NS(=O)(=O)c4ccccc4)cc3[nH]2)o1	1.2	-31	i	-11	9
O=C(O)c1cccc(NS(=O)(=O)c2ccc(Cl)c(C(=O)O)c2)c1	0.94	x	i	16	-13
CCOc1ccc(N2CC(=O)N/C2=N\c2nc(C)cc(C)n2)cc1	-0.02	8	i	-13	14
CSc1ccc(CNc2ccc(Cl)cc2)cc1	0.14	x	i	-3	100*
CC1CCN(C(=O)c2ccc(SCc3ccccc3F)c([N+](=O)[O-])c2)CC1	0.5	5	i	31	69*
COc1cc(OC)cc(C(=O)NNC(=O)c2ccccn2)c1	-1.2	x	i	-13	93*
COc1ccc(/C(N)=N/OC(=O)c2ccc3c(c2)OCO3)cc1	x	x	i	-6	-5
CCN(CC)S(=O)(=O)c1ccc(S(=O)(=O)N(CC(=O)Nc2ccccc2)Cc2ccco2)cc1	x	38	i	-2	-5
O=C1CC(c2ccccc2Cl)c2c(sc3c(=O)[nH]c(CCl)nc23)N1 (configuration not stated)	0.67	x	x	x	x
Cc1c(NC(=O)Nc2ccc(Cl)cc2)c(=O)n(-c2ccccc2)n1C	0.07	-55	i	26	4
Cc1[nH]c2ccccc2c1CCC(N)=O	0.15	x	i	10	-5
COc1cccc(-c2nnc(NC(=O)c3ccc(S(=O)(=O)N4CC(C)OC(C)C4)cc3)o2)c1 (configuration not stated)	-0.14	x	i	-1	99*
CCCC(C)NC(=O)CSc1nc2ccc(C)cc2[nH]1 (configuration not stated)	-0.08	-27	i	5	-3
NNC1=N[C@H]2CS(=O)(=O)C[C@H]2S1	-0.07	x	i	5	-4
CCN(CC)S(=O)(=O)c1ccc(N2CCCCC2)c(NC(=O)/C=C/c2cc(OC)c(OC)c(OC)c2)c1	x	21	i	-29	69*
Cc1ccc2nc(SCC(=O)Nc3ccccc3N3CCOCC3)c(C#N)cc2c1	1.2	8	+	-8	-4
OCCNCCCCCOc1ccc(F)cc1	-0.2	-13	i	9	97*
O=C1CN(C(=O)COc2ncnc3ccccc23)c2ccccc2N1	4*	0	i	-3	-2
O=C(CSc1nnc(-c2ccncc2)n1Cc1ccco1)Nc1nccs1	0.73	-38	i	-1	-3
CN(C)S(=O)(=O)c1cccc(NC(=O)CCc2c[nH]c3ccccc23)c1	-0.49	x	i	0	2
CCCCSc1nc(C)cc(C)c1S(=O)(=O)c1ccccc1C	x	14	i	10	84*
CCOC(=O)c1ccc(NC(=S)NCCc2ccccc2F)cc1	0.06	x	i	58*	19
O=C(N/N=C/c1ccc2c(c1)OCO2)C(O)c1ccccc1 (configuration not stated)	0.78	x	i	-13	0
Cc1cc(C)c(S(C)(=O)=O)c(N(C)N)n1	-0.28	75*	i	-11	0
COc1ccc(NC(=O)COC(=O)c2ccc(OCc3ccc(Cl)cc3Cl)c(OC)c2)c(OC)c1	0.14	x	i	-15	-1
SMILES	Insulin prom up	Insulin prom inh	Autophagy HCS	WT yeast gro inh	Lmaj promast
O=C(NCCCN1CCOCC1)c1ccccc1-c1ccccc1	-0.94	-147	i	74*	3
COc1ccccc1Oc1ccc(S(=O)(=O)NCc2ccccn2)cc1	-0.63	-14	i	1	52*
CCc1ccc(-c2cc(C(F)(F)F)n3nc(C(=O)Nc4c(C)nn(Cc5ccccc5Cl)c4C)cc3n2)s1	-3	29	+	-1	20
O=C(NC(=S)Nc1cc(C(F)(F)F)ccc1N1CCOCC1)c1ccco1	-0.06	x	x	x	x
O=c1[nH][nH]c(-c2ccccc2O)c1C(C[N+](=O)[O-])c1ccc(Cl)cc1Cl (configuration not stated)	-0.86	-6	i	-2	98*
CCC(=O)NCCCOc1ccccc1	-0.38	x	i	x	-6
CCC(C)N(C)Cc1cccc(C2(O)CCN(S(=O)(=O)c3ccc(F)c(C)c3)CC2)c1 (configuration not stated)	-0.39	0	i	20	99*
CCC(C)NCCOCCOc1ccc(F)cc1 (configuration not stated)	x	0	i	13	95*
O=C(CN1CCN(C(=O)N2CCCCC2)CC1)Nc1ccc(F)cc1	-0.25	38	i	-8	-7
COCCN(C(=O)COc1ccc(Cl)cc1)c1nnc(-c2cccnc2)s1	0.44	-44	i	18	0
CCn1cc(CNC(=O)c2cccc([N+](=O)[O-])c2)cn1	0.04	-15	i	-6	89*
CC/C(=N/Nc1ccccc1)c1cnnc(-c2ccccc2)n1	0.53	-248	+	12	13
Cc1cccc(C(=O)N[C@H](C(=O)Nc2nc(C)cs2)C(C)C)c1	0.09	-5	i	-9	64*
CC(C)c1ccccc1NC(=O)COC(=O)c1cc(=O)[nH]c(=O)[nH]1	-0.6	x	i	-3	-7
Cc1ccc(N/N=C/c2cccnc2)cc1	x	-48	i	35	76*
Fc1ccccc1-c1nc(NCc2ccco2)c2ccccc2n1	0.22	x	i	2	53*
CCOC(=O)Cc1csc(NC(=O)c2ccc(S(=O)(=O)N(CCOC)CCOC)cc2)n1	x	-62	i	-12	5
Cc1oc(-c2ccc(Cl)cc2)nc1CN1CCCC(C(=O)NCc2cccnc2)C1 (configuration not stated)	-0.98	x	i	-15	-3
CC(C)(C)C1CCC(OC(=O)C[N+]2(C)CCCCC2)CC1 (configuration not stated)	1.3	-200	i	5	75*
Cc1cc(C)c2[nH]c(=O)c(CN(Cc3ccco3)C(=S)NCC3CCCO3)cc2c1 (configuration not stated)	0.18	15	i	-8	88*
O=C(OCc1ccc(Br)cc1)c1ccncc1	0.01	-22	i	1	-4
Cc1ccc(NCCC(=O)c2cccs2)cc1	-0.49	x	i	-10	72*
CCc1cc2cc(C)cc(C)c2nc1Cl	-0.02	x	i	-7	0
C#CCn1c(=NC(=O)c2ccc(S(=O)(=O)N3CCCc4ccccc43)cc2)sc2cc(S(N)(=O)=O)ccc21	0.1	-68	i	7	100*
CC1CCCCC1NC(=O)c1ccc(S(=O)(=O)NCC2CCCO2)cc1 (configuration not stated)	x	17	i	9	-2
SMILES	Insulin prom up	Insulin prom inh	Autophagy HCS	WT yeast gro inh	Lmaj promast
COC(=O)NCC(c1cccnc1)N1CCN(c2ccccc2)CC1 (configuration not stated)	0.31	x	i	4	45
CCNc1c2c3c(cccc3n(C)c1=O)C(=O)c1ccccc1-2	x	-171	u	8	10
CCOc1ccc(C2c3[nH]c4ccccc4c3CCN2C(=O)Cn2cncn2)cc1 (configuration not stated)	-0.33	-42	i	-1	10
O=CNn1cnc2c(oc3nc(-c4ccccc4)cc(-c4ccco4)c32)c1=O	0.27	-61	i	-25	-1
Cc1ccccc1C(=O)Nc1nnc(-c2ccc(F)cc2)o1	-1.1	x	i	70*	33
CC1CCN(C(=O)CCc2ccc(S(=O)(=O)NC(C)(C)C)cc2)CC1	x	-7	i	9	-2
